For assay [1], the target named is Solute carrier family 12 member 5 (Homo sapiens) (UniProt Q9H2X9). Briefly: retest of KCC2 transport modulators without sodium – cell-based, HEK293 KCC2, thallium flux, secondary assay, confirmation (AID 1713). Conditions: FluoZin2 fluorescence, at 10 µM, stronger effect = higher value.
A further assay can be described thus: PubChem AID 1714.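 Further: raw slope of fluorescence over initial fluorescence between 10 and 20 s after thallium.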 Conditions: HEK293-KCC2 + bumetanide/ouabain, thallium flux FluoZin2; at 10 µM; stronger effect = higher value.
For assay [2], the target named is Solute carrier family 12 member 5 (Homo sapiens) (UniProt Q9H2X9). Briefly: modulation of KCC2 thallium flux in HEK cells – cell-based, ouabain, retest, confirmation (AID 1717;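 active means thallium flux slope beyond 3 SD from same-plate DMSO control mean in most replicates, usually higher, sometimes lower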;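 further: slope of initial-normalized fluorescence between seconds 10 and 20 after thallium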). The settings on record: HEK293-KCC2, thallium flux FluoZin2 fluorescence, at 10 µM, bidirectional: low = inhibitor, high = activator.
Assay [3] is described as follows: native HEK Tl+ uptake effects, second counter-screen – HEK cells, counterscreen 2, counter-screen for KCC2 modulator project, confirmation (AID 1718;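 active means thallium flux slope above the same plate's solvent-control mean plus 3 SD in both duplicate wells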;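 further: run without ouabain in cells lacking the KCC2 cotransporter; slope of fluorescence scaled to its starting value between 10 and 20 s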). The settings on record: HEK293 parental, thallium flux FluoZin-2 fluorescence slope; at 10 µM.
For assay [4], the target named is Solute carrier family 12 member 5 (Homo sapiens) (UniProt Q9H2X9). Briefly: retest of KCC2 transport modulation, ouabain-free – cell-based, HEK293 KCC2, thallium flux, FluoZin2, secondary assay 2, confirmation (AID 1715;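 active means thallium flux slope more than 3 SD above or below the plate's solvent-only control mean, mostly below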;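 further: raw slope with 0.1% DMSO as baseline and bumetanide as block control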). The settings on record: HEK293-KCC2, thallium flux FluoZin2 fluorescence; at 10 µM; actives lie on both sides; F/F0 rise rate, 10–20 s post-thallium.

The nature of assay [5]: compound effects on native HEK Tl+ uptake – HEK cells, counterscreen 1, counter-screen for KCC2 modulator project, confirmation (AID 1716;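 active means thallium flux rate significantly above the same plate's solvent-only control wells, beyond their mean plus 3 SD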). The settings on record: HEK293 parental cells, thallium flux FluoZin2, ouabain; at 10 µM; baseline-ratio fluorescence slope, 10–20 s after thallium.
The nature of assay [6]: inhibitors of TNFa-induced NFkB p65 translocation, primary screen, imaging, HUVEC, MLSMR starter and 10KST1 sets (AID 438;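 active means inhibition above 20% together with a positive visual image hit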;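 further: compound added about 3h40 before a 20 min TNFalpha stimulation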;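 on inhibition: signal is the nuclear over cytoplasmic p65 intensity ratio per well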). The settings on record: HUVEC TNFa-induced p65 nuclear translocation; cell count: measured here: nuclei count (cytotoxicity indicator), at 2.08 µM; inhibition: at 2 µM, stronger effect = higher value, 0% TNFa-plus-vehicle, 100% no-TNFa wells.
Assay [7] can be described thus: reduction of polyQ htt aggregates in cells – imaging, exon1htt(103Q)mCFP cells, high-content imaging, primary screen (AID 483;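 active means visual image review flags a hit and inhibition of aggregation exceeds 20%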;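 further: compound exposure lasted 3 days before fixation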;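 on nuclei count: percent of the per-plate median nuclei count of sample wells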). The settings on record: exon1htt(103Q)mCFP cell line, aggregate imaging, at 2 µM; inhibition of aggregation: stronger effect = higher value; nuclei count: measured here: cell count, toxicity.
Assay [8] can be described thus: endothelial E-selectin expression blockers – imaging, HUVEC, immunofluorescence, MLSMR starter and 10KST1 sets, primary screen (AID 487;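 active means visually confirmed hit in the image check and inhibition above 20%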;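 on inhibition: signal is fraction of cell area covered by stained E-selectin grains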;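 on nuclei count: 100% = median nuclei count of all wells on the same plate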). Conditions: HUVEC TNFalpha-induced E-selectin immunofluorescence imaging, at 2 µM; inhibition: stronger effect = higher value; nuclei count: measured here: cell number, toxicity.
A short description of assay [9]: Primary imaging screen for DUSP6 inhibitors that restore phospho-Erk in transfected HeLa cells, chemical complementation (AID 609;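 active means compounds giving at least 50% inhibition in the cell-based MKP-3 phosphatase rescue imaging test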;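 on inhibition: phospho-Erk level distribution per well compared with pooled transfected vehicle control wells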). The settings on record: HeLa MKP-3 transfected, phospho-Erk imaging KS statistic, at 10 µM, cells stimulated with TPA for 15 min.
The target in assay [10] is Dual specificity protein phosphatase 6 (Homo sapiens) (UniProt Q16828). The assay is described as above. The settings on record: HeLa MKP-3 transfected, phospho-Erk imaging KS statistic; at 10 µM; stronger effect = higher value; cells stimulated with TPA for 15 min.
Assay [11] has as its target Voltage-gated potassium channel subunit beta-2 (Rattus norvegicus) (UniProt P62483). Briefly: inhibitors of rat Kvbeta2 reductase activity – biochemical, NADPH fluorescence, primary screen (AID 622;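 active means fluorescence slope higher than the sample average by over 3 SD, cut at about -0.22 in these data, passing the limit was not always enough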;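 further: slope of raw intensity against log time taken from 70 to 1610 s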). Conditions: recombinant KvBeta, 4-cyanobenzaldehyde reduction, at 10 µM, stronger effect = higher value.
For assay [12] the target is unchanged. Briefly: enhancers of rat Kvbeta2 NADPH turnover – biochemical, NADPH fluorescence, primary screen (AID 623;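 active means NADPH fluorescence slope more negative than the mean of all samples by about 3 SD, 99.7% confidence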;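 further: fluorescence intensity change per second fitted from 20 to 320 s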). Conditions: Recombinant KvBeta, NADPH fluorescence decrease slope, 10 min; at 10 µM; stronger effect = lower value.
The target in assay [13] is Alpha-2C adrenergic receptor (Homo sapiens) (UniProt P18825). Briefly: compounds altering alpha2C-coupled GIRK flux – cell-based, HEK293 alpha2C/GIRK1/2, thallium flux, primary screen (AID 624;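 active means fluorescence slope after compound addition differing from the mean of all screened samples at 99.7% confidence, in either direction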;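 further: slope of fluorescence ratio to pre-addition baseline per second over 15 to 24 s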). The settings on record: thallium flux BTC fluorescence, at 10 µM, actives lie on both sides.
A short description of assay [14]: inhibitors of larval lipid processing in zebrafish, primary screen, whole organism, PED6 fluorescence, gall bladder and intestine (AID 686;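 active means a full or partial loss of lipid-probe fluorescence in the fish gall bladder, intestine or both, judged by eye; inactive means no fluorescence loss, or compound toxic to the fish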;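 further: larvae 5 to 7 days old with five fish per well; signal comes from phospholipase A2 cleavage of quenched PED6 carried via bile; overnight exposure to compound and PED6 before scoring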). Conditions: Zebrafish larvae PED6 lipid processing, fluorescence scoring; screened at 20 µM (by protocol).
Assay [15] can be described thus: loss of swimming-algae plug formation – whole organism, Chlamydomonas reinhardtii, WT vs cilia-less mutant, absorbance, 96-well, primary screen (AID 463189;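 active means inhibition at or above 50% relative to wild type and mutant plate controls; inactive means inhibition below 50%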;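 further: 0% = wild type cc124 cells in DMSO and 100% = ciliumless bld1 mutant cells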). The settings on record: Chlamydomonas reinhardtii gravitaxis, OD600 absorbance, 2 days; at 10 µM; stronger effect = higher value.
Assay [16] can be described thus: blockers of RIG-like receptor reporter activation – cell-based, Sendai virus stimulus, luciferase, 10K MLSCN set, TLR/RLR signaling modifier project, primary screen (AID 602276;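 active means inhibition at or above 50% at 10 µM; inactive means inhibition below 50%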;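 further: firefly luciferase from ISG56 promoter only with Renilla not read in this screen; 0% = Sendai virus plus DMSO and 100% = medium plus DMSO without virus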). The settings on record: HEK293 RL24 IRF3 luciferase reporter, at 10 µM, stronger effect = higher value.
Assay [17] in a line: TLR3 IRF3 reporter activation blockers – cell-based, poly I:C stimulus, luciferase, 10K MLSCN set, primary screen (AID 602277;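 active means inhibition of the reporter signal at or above 50%; inactive means inhibition below 50%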). Conditions: HEK293-TLR3 RL24 IRF3 luciferase reporter, at 10 µM, stronger effect = higher value.

The structures appear in SMILES notation. The list shows a part of the results. Records with an inconclusive call do not appear. The source made the active and inactive calls.

Chain of Solute carrier family 12 member 5 (Homo sapiens) (Q9H2X9 whole entry, looked up): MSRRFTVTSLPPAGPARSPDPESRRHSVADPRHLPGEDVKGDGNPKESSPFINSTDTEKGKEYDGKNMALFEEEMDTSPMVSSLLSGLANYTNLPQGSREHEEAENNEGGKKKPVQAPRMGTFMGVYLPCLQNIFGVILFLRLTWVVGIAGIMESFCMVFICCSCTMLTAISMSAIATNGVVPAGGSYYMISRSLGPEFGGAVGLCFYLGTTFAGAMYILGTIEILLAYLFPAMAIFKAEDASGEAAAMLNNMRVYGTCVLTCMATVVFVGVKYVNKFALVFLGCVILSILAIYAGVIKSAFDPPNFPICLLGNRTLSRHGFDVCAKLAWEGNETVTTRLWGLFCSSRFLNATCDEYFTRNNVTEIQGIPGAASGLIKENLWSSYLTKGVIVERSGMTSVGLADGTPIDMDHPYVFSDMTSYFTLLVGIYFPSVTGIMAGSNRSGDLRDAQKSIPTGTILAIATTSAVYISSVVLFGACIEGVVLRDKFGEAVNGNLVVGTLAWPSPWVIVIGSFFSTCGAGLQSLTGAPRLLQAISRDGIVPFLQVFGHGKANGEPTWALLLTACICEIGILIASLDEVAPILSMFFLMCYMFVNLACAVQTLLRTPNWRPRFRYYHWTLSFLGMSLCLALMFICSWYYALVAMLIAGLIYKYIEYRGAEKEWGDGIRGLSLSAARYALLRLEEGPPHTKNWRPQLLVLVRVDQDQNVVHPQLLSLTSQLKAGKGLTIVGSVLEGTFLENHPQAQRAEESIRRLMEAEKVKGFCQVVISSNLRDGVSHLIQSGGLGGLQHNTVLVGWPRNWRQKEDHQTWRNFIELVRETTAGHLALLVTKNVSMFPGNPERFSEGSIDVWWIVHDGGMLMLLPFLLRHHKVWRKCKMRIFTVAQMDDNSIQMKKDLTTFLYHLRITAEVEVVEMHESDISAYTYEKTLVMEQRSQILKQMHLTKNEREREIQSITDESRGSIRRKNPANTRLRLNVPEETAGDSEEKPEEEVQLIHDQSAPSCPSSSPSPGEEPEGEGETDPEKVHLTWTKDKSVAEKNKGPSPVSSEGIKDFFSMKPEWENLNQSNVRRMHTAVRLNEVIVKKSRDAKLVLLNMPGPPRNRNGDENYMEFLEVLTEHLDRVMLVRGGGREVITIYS
Chain of Voltage-gated potassium channel subunit beta-2 (Rattus norvegicus) (P62483 whole entry, looked up): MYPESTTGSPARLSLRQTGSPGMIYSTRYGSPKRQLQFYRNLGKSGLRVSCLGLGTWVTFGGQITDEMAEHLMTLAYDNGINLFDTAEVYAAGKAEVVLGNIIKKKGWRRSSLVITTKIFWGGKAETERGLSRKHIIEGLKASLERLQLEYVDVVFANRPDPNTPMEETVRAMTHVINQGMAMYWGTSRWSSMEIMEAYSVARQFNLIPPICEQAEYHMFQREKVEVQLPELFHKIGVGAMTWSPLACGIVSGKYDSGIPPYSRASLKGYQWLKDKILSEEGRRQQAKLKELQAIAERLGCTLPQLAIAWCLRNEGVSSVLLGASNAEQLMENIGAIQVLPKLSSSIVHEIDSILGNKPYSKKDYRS
Chain of Dual specificity protein phosphatase 6 (Homo sapiens) (Q16828 whole entry, looked up): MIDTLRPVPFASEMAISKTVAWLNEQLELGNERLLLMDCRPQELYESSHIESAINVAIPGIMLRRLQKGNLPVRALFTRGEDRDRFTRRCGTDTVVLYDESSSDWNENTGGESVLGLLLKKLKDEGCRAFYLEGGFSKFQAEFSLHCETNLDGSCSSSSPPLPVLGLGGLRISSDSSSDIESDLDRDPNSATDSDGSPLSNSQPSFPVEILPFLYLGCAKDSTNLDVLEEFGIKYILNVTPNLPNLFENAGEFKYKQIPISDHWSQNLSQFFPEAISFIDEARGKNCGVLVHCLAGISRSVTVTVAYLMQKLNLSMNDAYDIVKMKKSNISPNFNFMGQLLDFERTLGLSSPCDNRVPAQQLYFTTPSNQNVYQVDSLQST
Chain of Alpha-2C adrenergic receptor (Homo sapiens) (P18825 whole entry, looked up): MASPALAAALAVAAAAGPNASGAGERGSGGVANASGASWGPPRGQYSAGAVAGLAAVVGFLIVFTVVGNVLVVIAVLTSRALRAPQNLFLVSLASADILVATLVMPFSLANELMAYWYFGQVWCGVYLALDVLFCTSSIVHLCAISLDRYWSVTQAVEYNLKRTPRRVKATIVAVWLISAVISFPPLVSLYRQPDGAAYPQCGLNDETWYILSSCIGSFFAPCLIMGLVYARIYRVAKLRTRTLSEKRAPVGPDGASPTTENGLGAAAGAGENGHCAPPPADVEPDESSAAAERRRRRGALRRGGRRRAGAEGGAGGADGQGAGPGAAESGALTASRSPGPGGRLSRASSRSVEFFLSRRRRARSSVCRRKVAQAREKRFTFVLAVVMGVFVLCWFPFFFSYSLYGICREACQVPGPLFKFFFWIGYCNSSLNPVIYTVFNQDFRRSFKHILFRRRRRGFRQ

On to `CC1Cc2ccccc2N1C(=O)CSc1nc2ccccc2o1` (centres undefined), for which, in assay [1], the normalised thallium flux (F/F0 slope) is 0.00599 (inactive). Further, the normalized thallium flux in the assay “PubChem AID 1714” was 0.0054 (inactive). The raw Tl+ flux slope (below DMSO = inhibition, above = activation) in [2] was 0.0143 (active). Moreover, in [3], the thallium flux slope was 0.00901 (inactive).

Take `Cc1ccc(OCC(=O)N2CCN(C(=O)c3cccnc3)CC2)cc1`: the normalised thallium flux (F/F0 slope) in [1] was 0.00886 (inactive). The normalized thallium flux in “PubChem AID 1714” is 0.00586 (inactive); in assay [4] it was 0.0326 (inactive). For the same compound, the raw Tl+ flux slope (below DMSO = inhibition, above = activation) in assay [2] was 0.0189 (inactive). Besides, the thallium flux slope in assay [3] is 0.0114 (inactive).

In the case of `O=C(Cc1csc(Nc2nc(=S)[nH]c3ccccc23)n1)NCCCN1CCN(c2cccc(Cl)c2)CC1`, the normalised thallium flux (F/F0 slope) in assay [1] is 0.0134 (active). For the same compound, the normalized thallium flux was 0.0417 (active) in “PubChem AID 1714” and 0.0374 (inactive) in assay [4]. In [2], the raw Tl+ flux slope (below DMSO = inhibition, above = activation) is 0.0417 (active). In addition, the thallium flux slope in assay [3] is 0.0172 (active).

For the compound `Cc1ccc(N=Cc2c(O)n(-c3nccs3)c(=O)c3ccccc23)c(C)c1`, the normalised thallium flux (F/F0 slope) in assay [1] is 0.000176 (active). The normalized thallium flux in “PubChem AID 1714” was -0.00484 (active); in assay [4], 0.0195 (active). In addition, in assay [2], the raw Tl+ flux slope (below DMSO = inhibition, above = activation) was 0.0222 (active). The thallium flux slope in assay [3] was 0.00674 (active).

As for `COc1ccc(-c2cn(-c3ccc(OC)cc3)c(=S)[nH]2)cc1`, in [1], the normalised thallium flux (F/F0 slope) is 0.00623 (inactive). The normalized thallium flux in “PubChem AID 1714” was 0.0216 (active); in assay [4] it was 0.0299 (inactive). For the same compound, the thallium flux rate (normalised fluorescence) in [5] was 0.0163 (active). In addition, the thallium flux slope in [3] was 0.0135 (active).

On to `O=c1c2ccccc2[nH]c(=S)n1CCN1CCC(=C(c2ccc(F)cc2)c2ccc(F)cc2)CC1`, for which, in assay [6], the cell count was 603. In addition, the inhibition is -12.2% (inactive) in assay [6]; -105% (inactive) in assay [8]; -4.44% (inactive) in [10]; -8.89% (inactive) in [15]; 8.28% (inactive) in [16]; 23.8% (inactive) in assay [17]. Besides, the inhibition of aggregation in [7] is 12% (inactive). For the same compound, the nuclei count came to 92.5% in assay [7] and 132% in assay [8]. Besides, the z-score in assay [9] (measured here: cell density z-score) is -1.63; in assay [9] (measured here: nuclear c-Myc green intensity z-score) it was -0.997; in [9] (measured here: nuclear pErk red intensity z-score, stronger effect = higher value), 0.771. In assay [11], the fluorescence slope is -0.452 (inactive). Also, in assay [12], the NADPH fluorescence slope was -0.000101 (inactive). Besides, the slope in [13] was 0.00649 (inactive). For the same compound, the result in assay [14] was inactive. For the same compound, in assay [1], the normalised thallium flux (F/F0 slope) is 0.00677 (inactive). For the same compound, the results for the normalized thallium flux (in “PubChem AID 1714”; in [4]) were 0.0111 (active) and 0.0294 (inactive), respectively. Also, the thallium flux rate (normalised fluorescence) in [5] was 0.00955 (active).

For the compound `Cc1ccccc1NC(=S)NNC(=O)c1cccc(Br)c1`, the normalised thallium flux (F/F0 slope) in [1] was 0.0117 (inactive). Moreover, the normalized thallium flux is 0.028 (active) in “PubChem AID 1714” and 0.0325 (inactive) in assay [4]. Further, in [2], the raw Tl+ flux slope (below DMSO = inhibition, above = activation) is 0.0311 (active). Moreover, the thallium flux slope in [3] is 0.0126 (inactive).

For the compound `Cc1c(C(=O)NC(=S)NCc2cccnc2)oc2ccccc12`, in assay [1], the normalised thallium flux (F/F0 slope) was 0.025 (active). In the assay “PubChem AID 1714”, the normalized thallium flux was 0.0479 (active). In [5], the thallium flux rate (normalised fluorescence) is 0.028 (active). The raw Tl+ flux slope (below DMSO = inhibition, above = activation) in assay [2] was 0.0308 (active). Further, in [3], the thallium flux slope is 0.0284 (active).

As to `Cc1ccc(-n2ncc3c(Nc4cccc(C(=O)O)c4)ncnc32)cc1`, the normalised thallium flux (F/F0 slope) in [1] is 0.00874 (inactive). Also, the normalized thallium flux in the assay “PubChem AID 1714” is 0.00541 (inactive); in assay [4], 0.0319 (inactive). In addition, in [2], the raw Tl+ flux slope (below DMSO = inhibition, above = activation) is 0.0185 (inactive). For the same compound, the thallium flux slope in assay [3] is 0.0099 (inactive).

Take `O=C(CNCc1cccs1)Nc1cc(S(=O)(=O)N2CCCC2)ccc1Cl`: the normalised thallium flux (F/F0 slope) in assay [1] was 0.00507 (inactive). Besides, the values for the normalized thallium flux (in the assay “PubChem AID 1714”; in assay [4]) were 0.00419 (inactive) and 0.0229 (active), respectively. Further, in assay [2], the raw Tl+ flux slope (below DMSO = inhibition, above = activation) was 0.0155 (active). In addition, the thallium flux slope in [3] is 0.0101 (inactive).

On to `O=C(Oc1c(-c2ccco2)oc2ccccc2c1=O)c1cccnc1`, for which the normalised thallium flux (F/F0 slope) in [1] is 0.0222 (active). In addition, the figures for the normalized thallium flux (in the assay “PubChem AID 1714”; in assay [4]) were 0.0675 (active) and 0.0399 (inactive), respectively. For the same compound, in assay [2], the raw Tl+ flux slope (below DMSO = inhibition, above = activation) was 0.0573 (active).

(Values after PubChem BioAssay.)
